The values below come from PubChem BioAssay (Tox21).

Inconclusive results are not listed. Calls of active or inactive are those of the source. Calls come from the whole dose curve.
% is set by controls: 0 for no effect and ±100 for the full control effect.

One assay in a line: G protein-coupled receptor (GPCR) small molecule agonists, calcium flux assay: HEK293 wild type cell line counter screen (AID 1920065). The settings on record: HEK293 WT calcium flux, fluorescence, agonist mode; series mostly up to 57.6 µM; activation: at the top concentration. In a few lines:
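Calcium flux counter screen: compound added in agonist mode at 15 concentrations in triplicate to dye-loaded parental HEK293 cells. Fluorescence (480/540) read kinetically for 3 min; ATP served as positive control.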
For orientation: Calcium assays in cells follow changes in intracellular calcium, usually with a dye or a luminescent sensor.
With `ClCBr`, the “activation” value was -0.218% (inactive).

In the case of `O=C1CN=C(c2ccccc2)c2cc([N+](=O)[O-])ccc2N1`, the “activation” value was 0.413% [at 26.5 µM] (inactive).

`C#CC(C)(C)O`: the “activation” value is 0.13% (inactive).

For the compound `Brc1cccc(-c2ccccc2)c1`, the “activation” value was -0.099% (inactive).

Regarding `CC[N+]1(CCOC(=O)C(O)(c2ccccc2)c2ccccc2)CCCCC1`, the “activation” value was 0.871% [at 26.5 µM] (inactive).

As for `CCCCOC(=O)c1ccccc1N`, the “activation” value was -0.737% (inactive).

In the case of `ClCCCCBr`, the “activation” value is -0.0027% (inactive).

As to `O=S(=O)(Cl)c1ccccc1`, the “activation” value is -1.01% (inactive).

As for `CC(C)CC(N(C)C)C1(c2ccc(Cl)cc2)CCC1` (stereo not drawn), the “activation” value is 0.126% [at 26.5 µM] (inactive).

`C[N+]1(CCC(C(N)=O)(c2ccccc2)c2ccccc2)CCCCC1`: the “activation” value was -0.634% [at 26.5 µM] (inactive).

`Nc1ccc([N+](=O)[O-])cc1[N+](=O)[O-]`: the “activation” value is 0.517% (inactive).

With `ClCCCCCCCl`, the “activation” value is -0.119% (inactive).

`CCNc1nc(NC(C)C(C)C)nc(SC)n1` (stereo not drawn): the “activation” value was 0.0897% (inactive).

`CC(C)CC(C)Nc1ccc(Nc2ccccc2)cc1` (stereo not drawn): the “activation” value was 1.4% (inactive).

As to `CC1(C)COP(Oc2ccccc2)OC1`, the “activation” value is 0.146% (inactive).

Consider `CNC(=O)O/N=C(\C)SC`, for which the “activation” value is -0.899% (inactive).

Turning to `C[C@H](N)C(=O)c1ccccc1`, the “activation” value was 1.4% (inactive).

In the case of `O=C1OC(=O)C2C1C1(Cl)C(Cl)=C(Cl)C2(Cl)C1(Cl)Cl` (stereo not drawn), the “activation” value is 1.12% (inactive).

As for `Nc1cc2c3c(c1)C(c1ccccc1)=N[C@@H](NC(=O)c1cccnc1)C(=O)N3CC2`, the “activation” value was -1.61% (inactive).

`O=C(Nc1ccc(F)cc1F)c1cccnc1Oc1cccc(C(F)(F)F)c1`: the “activation” value was 0.663% (inactive).

With `CC(C)C(Br)C(=O)NC(N)=O` (stereo not drawn), the “activation” value was -0.689% [at 26.5 µM] (inactive).

Take `CCC1(c2cccc(O)c2)CCCCN(C)C1` (stereo not drawn): the “activation” value is -0.121% [at 26.5 µM] (inactive).

Turning to `Fc1ccc(C2(Cn3cncn3)OC2c2ccccc2Cl)cc1` (stereo not drawn), the “activation” value is 0.473% (inactive).

Consider `O=C(O)[C@H](O)[C@@H](O)C(=O)O`, for which the “activation” value is -0.356% (inactive).

On to `CN1C(=O)COc2c(C(=O)NC3CN4CCC3CC4)cc(Cl)cc21` (stereo not drawn), for which the “activation” value was -0.936% [at 26.5 µM] (inactive).

With `COc1c2c(cc3c1OCO3)CCN(C)C2`, the “activation” value was 0.149% [at 26.5 µM] (inactive).

With `O=[N+]([O-])c1cc(Cl)c(Cl)cc1Cl`, the “activation” value is -0.0016% (inactive).

For the compound `ClC(Cl)C(Cl)(Cl)Cl`, the “activation” value is 0.0492% (inactive).

For the compound `c1ccc(Nc2ccc(Nc3ccccc3)cc2)cc1`, the “activation” value was 1.27% (inactive).

For `Cc1cnc2c(C(=O)O)c(Cl)ccc2c1`, the “activation” value was 0.0144% (inactive).

Take `Cc1ccn2nc(S(=O)(=O)Nc3c(F)cccc3F)nc2n1`: the “activation” value is -0.259% (inactive).

Regarding `CCCCC(CC)COP(=O)(Oc1ccccc1)Oc1ccccc1` (stereo not drawn), the “activation” value was 0.486% (inactive).

Turning to `C[C@]12CC[C@@H]3c4ccc(OC(=O)N(CCCl)CCCl)cc4CC[C@H]3[C@@H]1CC[C@@H]2O`, the “activation” value is -3.92% [at 26.5 µM] (inactive).

With `CC(C)(N)Cc1ccc(Cl)cc1`, the “activation” value was 0.142% [at 26.5 µM] (inactive).

`N#Cc1c2ccccc2cc2ccccc12`: the “activation” value was -0.23% (inactive).

Take `N#Cc1c[nH]cc1-c1cccc2c1OC(F)(F)O2`: the “activation” value was -1.99% (inactive).

Regarding `C=CC(=O)OCC`, the “activation” value was 0.132% (inactive).

For the compound `CNC(=O)O/N=C(\C)C(C)S(C)(=O)=O` (stereo not drawn), the “activation” value is 0.177% [at 544 µM] (inactive).

For `Cc1ccc2cc3c(ccc4ccccc43)c3c2c1CC3`, the “activation” value is -0.215% [at 26.5 µM] (inactive).

The next assay in a line: p53 small molecule agonists, cell-based qHTS assay with human liver microsomes: qHTS cell viability counter screen (AID 1963579). Note: nearly all actives have a fitted effect of over 45% in size. Note: potency is the fitted concentration of half-maximal effect. The settings on record: p53RE-bla HCT-116 viability, ATP luminescence, 16 h, HLM; series mostly up to 66 µM; activity change, negative = cytotoxicity: at the top concentration. The procedure, abridged:
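Cytotoxicity counter screen: p53RE-bla, 4,000 cells/well; 5 h settle, 37 C/5% CO2; cpd + HLM 0.5 mg/mL + NADPH 0.5 mg/mL (final); 16 h, 37 C; CellTiter-Glo, 30 min RT, luminescence.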
On the technique in general: qHTS replaces the single test concentration by a dilution series.
For `ClCBr`, the “activity change, negative = cytotoxicity” value is 1.23% (inactive).

Take `O=C1CN=C(c2ccccc2)c2cc([N+](=O)[O-])ccc2N1`: the “activity change, negative = cytotoxicity” value was -11.1% [at 30.3 µM] (inactive).

Turning to `C#CC(C)(C)O`, the “activity change, negative = cytotoxicity” value is 1.51% (inactive).

For `Brc1cccc(-c2ccccc2)c1`, the “activity change, negative = cytotoxicity” value is -6.93% (inactive).

With `CC[N+]1(CCOC(=O)C(O)(c2ccccc2)c2ccccc2)CCCCC1`, the “activity change, negative = cytotoxicity” value was -3.73% [at 30.3 µM] (inactive).

For the compound `CCCCOC(=O)c1ccccc1N`, the “activity change, negative = cytotoxicity” value was -18.6% (inactive).

Turning to `ClCCCCBr`, the “activity change, negative = cytotoxicity” value was 1.85% (inactive).

Take `O=S(=O)(Cl)c1ccccc1`: the “activity change, negative = cytotoxicity” value is -0.17% (inactive).

Take `CC(C)CC(N(C)C)C1(c2ccc(Cl)cc2)CCC1` (stereo not drawn): the “activity change, negative = cytotoxicity” value was 3.1% [at 30.3 µM] (inactive).

Consider `C[N+]1(CCC(C(N)=O)(c2ccccc2)c2ccccc2)CCCCC1`, for which the “activity change, negative = cytotoxicity” value was 1.11% [at 30.3 µM] (inactive).

For `Nc1ccc([N+](=O)[O-])cc1[N+](=O)[O-]`, the “activity change, negative = cytotoxicity” value was 0.456% (inactive).

As for `ClCCCCCCCl`, the “activity change, negative = cytotoxicity” value is 0.214% (inactive).

For the compound `CCNc1nc(NC(C)C(C)C)nc(SC)n1` (stereo not drawn), the “activity change, negative = cytotoxicity” value was 3.53% (inactive).

`CC(C)CC(C)Nc1ccc(Nc2ccccc2)cc1` (stereo not drawn): the “activity change, negative = cytotoxicity” value was 15.7% (inactive).

Take `CC1(C)COP(Oc2ccccc2)OC1`: the “activity change, negative = cytotoxicity” value is 3.37% (inactive).

As for `CNC(=O)O/N=C(\C)SC`, the “activity change, negative = cytotoxicity” value is -8.6% (inactive).

Regarding `C[C@H](N)C(=O)c1ccccc1`, the “activity change, negative = cytotoxicity” value was -6.48% (inactive).

As to `O=C1OC(=O)C2C1C1(Cl)C(Cl)=C(Cl)C2(Cl)C1(Cl)Cl` (stereo not drawn), the “activity change, negative = cytotoxicity” value is 5.63% (inactive).

Turning to `Nc1cc2c3c(c1)C(c1ccccc1)=N[C@@H](NC(=O)c1cccnc1)C(=O)N3CC2`, the “activity change, negative = cytotoxicity” value was 9.57% (inactive).

For `O=C(Nc1ccc(F)cc1F)c1cccnc1Oc1cccc(C(F)(F)F)c1`, the “activity change, negative = cytotoxicity” value is -3.16% (inactive).

Turning to `CC(C)C(Br)C(=O)NC(N)=O` (stereo not drawn), the “activity change, negative = cytotoxicity” value is 0.639% [at 30.3 µM] (inactive).

Turning to `CCC1(c2cccc(O)c2)CCCCN(C)C1` (stereo not drawn), the “activity change, negative = cytotoxicity” value was 8.39% [at 30.3 µM] (inactive).

`Fc1ccc(C2(Cn3cncn3)OC2c2ccccc2Cl)cc1` (stereo not drawn): the “activity change, negative = cytotoxicity” value was -2.54% (inactive).

Regarding `O=C(O)[C@H](O)[C@@H](O)C(=O)O`, the “activity change, negative = cytotoxicity” value is -19.4% (inactive).

For the compound `CN1C(=O)COc2c(C(=O)NC3CN4CCC3CC4)cc(Cl)cc21` (stereo not drawn), the “activity change, negative = cytotoxicity” value is -1.03% [at 30.3 µM] (inactive).

For the compound `COc1c2c(cc3c1OCO3)CCN(C)C2`, the “activity change, negative = cytotoxicity” value is -1.74% [at 30.3 µM] (inactive).

Take `O=[N+]([O-])c1cc(Cl)c(Cl)cc1Cl`: the “activity change, negative = cytotoxicity” value was 3.42% (inactive).

For the compound `ClC(Cl)C(Cl)(Cl)Cl`, the “activity change, negative = cytotoxicity” value is 2.05% (inactive).

On to `c1ccc(Nc2ccc(Nc3ccccc3)cc2)cc1`, for which the “activity change, negative = cytotoxicity” value was -11.8% (inactive).

With `Cc1cnc2c(C(=O)O)c(Cl)ccc2c1`, the “activity change, negative = cytotoxicity” value was 6.89% (inactive).

As to `Cc1ccn2nc(S(=O)(=O)Nc3c(F)cccc3F)nc2n1`, the “activity change, negative = cytotoxicity” value was -1.22% (inactive).

With `CCCCC(CC)COP(=O)(Oc1ccccc1)Oc1ccccc1` (stereo not drawn), the “activity change, negative = cytotoxicity” value is 2.88% (inactive).

Consider `C[C@]12CC[C@@H]3c4ccc(OC(=O)N(CCCl)CCCl)cc4CC[C@H]3[C@@H]1CC[C@@H]2O`, for which the “activity change, negative = cytotoxicity” value is 13.3% [at 30.3 µM] (inactive).

On to `CC(C)(N)Cc1ccc(Cl)cc1`, for which the “activity change, negative = cytotoxicity” value is -3.06% [at 30.3 µM] (inactive).

`N#Cc1c2ccccc2cc2ccccc12`: the “activity change, negative = cytotoxicity” value is -0.574% (inactive).

Turning to `N#Cc1c[nH]cc1-c1cccc2c1OC(F)(F)O2`, the “activity change, negative = cytotoxicity” value is 17.1% (inactive).

With `C=CC(=O)OCC`, the “activity change, negative = cytotoxicity” value was -20.3% (inactive).

On to `CNC(=O)O/N=C(\C)C(C)S(C)(=O)=O` (stereo not drawn), for which the Potency was 316 µM (active).

For `Cc1ccc2cc3c(ccc4ccccc43)c3c2c1CC3`, the “activity change, negative = cytotoxicity” value was 0.506% [at 30.3 µM] (inactive).
